hcDAF12 agonist – activates DAF-12 receptor from parasite H. contortus; HEK293 hcDAF-12 lit1-tk-luc reporter, luminescence; 0% DMSO, 100% Δ7-dafachronic acid; activation, % at 6.8 µM; actives 1.4% (n = 370,000); AID 652067;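 active = activation above the mean of all tested compounds plus 3 SD, cut at about 5.5% in these data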;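 also: 100% = response to 3 µM Δ7-dafachronic acid high control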
hgDAF-12 ag – hgDAF-12 agonism, primary luciferase screen | HEK293 GAL4-hgDAF12 UAS-luciferase reporter, agonist luminescence; normalized to butyrate control | activation, % at 6.8 µM | actives 1.8% (n = 370,000);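 active = activation above a cutoff set at the mean of all screened compounds plus 3 SD, cut at about 10% in these data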;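 also: 0% = DMSO wells and 100% = sodium butyrate wells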
ssDAF12 agonist – S. stercoralis DAF-12 activation, primary screen; HEK293 ssDAF-12/GRIP1 lit1-tk-luc reporter, luminescence; % of 3 µM dafachronic acid response; activation, % at 6.8 µM; actives 1% (n = 370,000); AID 652126;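 active = activation above the mean over all tested compounds plus 3 SD, cut at about 0.9% in these data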;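 also: 0% = DMSO-only wells and 100% = 3 µM delta7-dafachronic acid wells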
DAX1 inh-1 – blocks DAX1 repression of SF-1 activated StAR promoter; HEK293T StAR-luciferase reporter, SF-1/DAX-1 repression relief; inhibition, % at 6.8 µM; actives 1.1% (n = 370,000); AID 652010;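 active = inhibition above the mean over all tested compounds plus 3 SD, cut at about 3.6% in these data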;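 also: 0% = DAX-1 cells with DMSO and 100% = cells lacking DAX-1 with DMSO; higher inhibition means more luminescence from relief of DAX-1 repression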
DAX1 inh-2 – inhibits human nuclear receptor DAX1; HEK293 Gal4-DAX1 luciferase reporter, luminescence; AID 504766; inhibition, % at 6.75 µM; P51843; actives 0.99% (n = 340,000);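 active = inhibition above the mean over all tested compounds plus 3 SD, cut at about 4.2% in these data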;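 also: 0% = DAX1-transfected cells with DMSO and 100% = empty-vector control cells with DMSO; inhibition shows as a rise in luminescence from relieved DAX1 repression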
Target sequence (P51843 207-470 limits assumed): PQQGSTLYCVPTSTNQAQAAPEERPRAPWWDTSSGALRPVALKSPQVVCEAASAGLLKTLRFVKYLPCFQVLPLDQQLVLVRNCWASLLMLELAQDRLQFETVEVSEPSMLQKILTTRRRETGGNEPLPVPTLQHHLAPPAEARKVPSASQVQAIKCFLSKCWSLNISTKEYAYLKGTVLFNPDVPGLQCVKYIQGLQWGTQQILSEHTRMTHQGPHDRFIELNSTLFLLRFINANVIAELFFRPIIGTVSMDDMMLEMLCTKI
AHR activator – activates the human aryl hydrocarbon receptor | actives 2.5% (n = 320,000) | AID 2796 | AHR-responsive luciferase reporter cells, luminescence | P35869 | activation, % at 5 µM; in the data active = activation above about 47%;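 also: 0% = vehicle wells and 100% = reference agonist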
Active calls of the source: *; · = no result shown. Most compounds without a hit are left out; they make up all but 5.7% or so of the library.

SMILES | hcDAF12 agonist | hgDAF-12 ag | ssDAF12 agonist | DAX1 inh-1 | DAX1 inh-2 | AHR activator
Nc1nc(COc2ccc(Cl)cc2)cs1 | 1 | 6 | -1 | 1 | 1 | -3
Oc1cccc(/C=N/NC(=S)Nc2cccnc2)c1O | 0 | -2 | -1 | -2 | -1 | 10
CCn1c(CNC(=O)Cc2ccc(OC)cc2)n[nH]c1=S | -1 | 0 | -2 | 4.1* | -1 | -3
O=C(c1ccc([N+](=O)[O-])cc1[N+](=O)[O-])N1CCc2ccccc21 | -2 | -2 | -1 | 0 | -2 | 22
CCc1ccc(NC(=O)NCCN2CCCCC2)cc1 | 1 | 0 | -1 | 0 | 1 | 1
CCC(=O)Nc1cccc(NC(=S)NC(=O)c2ccccc2)c1 | 3 | 13* | -1 | 1 | -1 | 41
Cn1cnnc1Sc1ccc(C(F)(F)F)cc1[N+](=O)[O-] | -1 | 0 | -1 | 0 | · | 6
O=C(Cc1cccs1)Nn1c(Cc2cccs2)nc2ccccc2c1=O | · | · | · | · | 1 | 1
CN(C(=O)c1cc(-c2ccccc2)on1)C1CCCCC1 | 2 | 11* | 0 | 3 | 3 | 3
COc1ccc(NC(=O)C2C(c3ccc4c(c3)OCO4)=Nc3ccccc3N2C(C)=O)cc1 (configuration not stated) | 6.2* | 9 | 1 | 2 | · | ·
CC(SCc1ccccc1)C(=O)Nc1ccccc1Br (configuration not stated) | 0 | 2 | -1 | 0 | -1 | 2
NC(=S)N/N=C/c1c[nH]c2ccccc12 | 5 | 1 | 1.8* | 0 | -1 | 11
CCOC(=O)C1=C(C)C(c2ccccc2O)NC(=O)N1 (configuration not stated) | -2 | 0 | -1 | 0 | 6.0* | -2
CCOc1ccc2oc(C(=O)NC(C)(C)CC)c(C)c2c1 | 0 | 13* | -1 | 1 | 3 | 20
COc1ccc(Cn2nnnc2C(c2cc3ccc(OC)cc3[nH]c2=O)N2CCC(C)CC2)cc1 (configuration not stated) | 0 | -1 | -1 | 0 | 0 | 8
COc1ccc(S(=O)(=O)N2N=C(c3cccc(NS(C)(=O)=O)c3)CC2c2ccco2)cc1 (configuration not stated) | -2 | -2 | -1 | -1 | -1 | -1
C[C@@]12C[C@@H]3C(=O)N(Cc4ccccc4)CC(=O)N3[C@@H]1N(S(=O)(=O)c1ccccc1)c1ccccc12 | -3 | -1 | -1 | 0 | · | ·
CC(C)C/C=C1\CCc2c([nH]c3ccccc23)C1=O | 0 | 7 | 0 | 0 | 1 | 64*
Cc1ccc(C(=O)C(OC(=O)CCC(=O)Nc2cccc(C)c2)c2ccccc2)cc1 (configuration not stated) | 0 | 0 | 0 | 0 | 4.7* | 0
O=C(O)c1cccc([N+](=O)[O-])c1C(=O)Nc1ccc2ccccc2c1 | 6.5* | 4 | 1.8* | 0 | 0 | 60*
Nn1c(-c2ccc(F)cc2)nc2ccccc2c1=O | -1 | 0 | -1 | 0 | 1 | 4
Cc1ccc(NC(=O)c2ccc(NCCc3ccccc3)c([N+](=O)[O-])c2)cc1F | -3 | 0 | -2 | 0 | -1 | 22
O=C(O)c1ccc(N/N=C/c2ccnc3ccccc23)cc1 | 1 | 5 | -1 | 2 | 3 | 23
O=C(O)c1cc(=O)[nH]c2c(Cl)cccc12 | 5.8* | 2 | 1 | 0 | 0 | 12
Fc1ccc(-c2nnc(-c3ccc(F)cc3)o2)cc1 | 2 | 0 | -1 | 0 | 2 | ·
SMILES | hcDAF12 agonist | hgDAF-12 ag | ssDAF12 agonist | DAX1 inh-1 | DAX1 inh-2 | AHR activator
Nc1n[nH]c(-c2cccc([N+](=O)[O-])c2)n1 | 1 | -1 | 1 | 0 | 0 | 34
O=C(CCc1nc2ccccc2n1-c1ccccc1)NCCO | 1 | 2 | -1 | 0 | 0 | 1
COC(=O)c1scc(C)c1N/N=C(\C)c1ccc(F)cc1F | 5.8* | 0 | 0 | 0 | 0 | 1
COc1ccccc1-c1cccc([C@@H]2C[C@H]3[C@H](CON3C)CN2C(C)=O)c1 | -1 | 1 | -2 | 3.7* | -1 | ·
CCc1ccc(OCC(=O)O/N=C(\N)c2cccnc2)cc1 | -1 | 5 | -1 | 0 | · | 4
COc1ccccc1C(=O)Nc1cc(Cl)ccc1-n1cncn1 | 3 | 1 | -1 | -2 | 0 | 49*

Screening results deposited in PubChem BioAssay by The Scripps Research Institute Molecular Screening Center.
